Test results: the supplement of paper PMC10849652
About 8,800 targets were measured; listed, in parts, are those with a hit and a random draw of the rest. About 0.5% of all pairs of compound and target were hits.

Columns and labels:
Assay in all cases: log2 fold change, soluble protein after heating vs DMSO (PISA); higher = thermal stabilisation; K562 lysate, 10 uM; active = over 0.2 and 3.5 SD of the protein, either way, in both replicates (recomputed)
vemurafenib = compound: CCCS(=O)(=O)Nc1ccc(F)c(C(=O)c2c[nH]c3ncc(-c4ccc(Cl)cc4)cc23)c1F [vemurafenib]
Summary of the method: (§1)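 K562 pellets were dounce-homogenised in PBS pH 7.4 containing 1 mM MgCl2, and the crude extract, at 1 mg/mL protein, was exposed to 10 μM compound for 30 min. Aliquots were heated for 3 min across 48°C-58°C, pooled, brought to 0.5% NP-40 at 4°C and spun at 21,000xg for 90 min, with the supernatant taken as soluble protein. TMTpro 16plex LC-MS/MS with equalised channel sums quantified that protein. Values are log-two fold changes in thermal stability relative to solvent controls, taken from duplicates.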

[1] = compound: CCCS(=O)(=O)Nc1ccc(F)c(C(=O)c2c[nH]c3ncc(Cl)cc23)c1F
Summary of the method: as §1

barasertib = compound: CCN(CCCOc1ccc2c(Nc3cc(CC(=O)Nc4cccc(F)c4)[nH]n3)ncnc2c1)CCOP(=O)(O)O [barasertib]
Summary of the method: as §1

[2] = compound: CC[C@@H]1C(=O)N(C)c2cnc(Nc3ccc(C(=O)NC4CCN(C)CC4)cc3OC)nc2N1C1CCCC1
Summary of the method: as §1

volasertib = compound: CC[C@@H]1C(=O)N(C)c2cnc(Nc3ccc(C(=O)N[C@H]4CC[C@H](N5CCN(CC6CC6)CC5)CC4)cc3OC)nc2N1C(C)C [volasertib]
Summary of the method: as §1

[3] = compound: CCn1c(C(=O)N(C2CC2)C2CC2)cc2c3c(ncn3C)c(Nc3cc(C)n(C)n3)nc21
Summary of the method: as §1

[4] = compound: CCn1cc(-c2ccnc3[nH]c(-c4cccc(CN(C)C)c4)cc23)c(-c2ccc(NC(=O)N(C)C)cc2)n1
Summary of the method: as §1

[5] = compound: CN1CCC(CNc2ccc3ncc(-c4cccc(OC(F)(F)F)c4)n3n2)CC1
Summary of the method: as §1

saracatinib = compound: CN1CCN(CCOc2cc(OC3CCOCC3)c3c(Nc4c(Cl)ccc5c4OCO5)ncnc3c2)CC1 [saracatinib]
Summary of the method: as §1

sotrastaurin = compound: CN1CCN(c2nc(C3=C(c4c[nH]c5ccccc45)C(=O)NC3=O)c3ccccc3n2)CC1 [sotrastaurin]
Summary of the method: as §1

alvocidib = compound: CN1CC[C@H](c2c(O)cc(O)c3c(=O)cc(-c4ccccc4Cl)oc23)[C@H](O)C1 [alvocidib]
Summary of the method: as §1

Tubastatin A = compound: CN1CCc2c(c3ccccc3n2Cc2ccc(C(=O)NO)cc2)C1 [Tubastatin A]
Summary of the method: as §1

[6] = compound: CNC(=O)C1=CC=CC=C1NC2=NC(=NC=C2Cl)NC3=C(C=C(C=C3)N4CCOCC4)OC
Summary of the method: as §1

defactinib = compound: CNC(=O)c1ccc(Nc2ncc(C(F)(F)F)c(NCc3nccnc3N(C)S(C)(=O)=O)n2)cc1 [defactinib]
Summary of the method: as §1

[7] = compound: CNc1nc(-c2ccc3c(N)n[nH]c3c2)cc(N2C[C@@H](C(=O)NC3CCCCC3)CC[C@H]2C)n1
Summary of the method: as §1

encorafenib = compound: COC(=O)N[C@@H](C)CNc1nccc(-c2cn(C(C)C)nc2-c2cc(Cl)cc(NS(C)(=O)=O)c2F)n1 [encorafenib]
Summary of the method: as §1

[8] = compound: COC(=O)[C@H](CCSC)NC(=O)C1=C(C=C(C=C1)NC[C@H](CS)N)C2=CC=CC=C2
Summary of the method: as §1

alisertib = compound: COc1cc(Nc2ncc3c(n2)-c2ccc(Cl)cc2C(c2c(F)cccc2OC)=NC3)ccc1C(=O)O [alisertib]
Summary of the method: as §1

[9] = compound: COc1cc2nc(-c3cc(F)ccc3O)nc(N[C@@H]3CNC[C@H]3C(C)(C)O)c2cc1OC
Summary of the method: as §1

gefitinib = compound: COc1cc2ncnc(Nc3ccc(F)c(Cl)c3)c2cc1OCCCN1CCOCC1 [gefitinib]
Summary of the method: as §1

Measured: log2 fold change

VPS39 (UniProt Q96JC1)
inactive: vemurafenib -0.034 | [1] 0.014 | barasertib 0.022 | [2] -0.029 | volasertib -0.045 | [3] 0.001 | [5] -0.151 | saracatinib 0.018 | sotrastaurin -0.008 | Tubastatin A -0.06 | [6] 0.036 | defactinib 0.011 | [7] 0.007 | encorafenib 0.043 | [8] -0.218 | alisertib 0.041 | [9] 0.026 | gefitinib -0.041
active: [4] 0.73 | alvocidib 0.268

UXT isoform 2 (UniProt Q9UBK9)
UniProt Q9UBK9, sequence (Q9UBK9 whole entry, looked up): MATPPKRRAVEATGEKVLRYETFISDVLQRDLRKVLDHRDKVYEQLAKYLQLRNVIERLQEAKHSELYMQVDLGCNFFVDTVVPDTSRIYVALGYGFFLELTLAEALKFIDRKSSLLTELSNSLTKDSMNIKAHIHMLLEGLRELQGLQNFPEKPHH
active: [2] 0.321 | [7] 0.574
inactive: vemurafenib -0.023 | [1] 0 | barasertib 0.056 | volasertib -0.004 | [3] -0.088 | [4] -0.05 | [5] 0.032 | saracatinib 0.053 | sotrastaurin 0.001 | alvocidib -0.038 | Tubastatin A 0.081 | [6] 0.015 | defactinib 0.069 | encorafenib -0.081 | [8] 0.025 | alisertib -0.041 | [9] 0.038 | gefitinib 0.04

USP16 (UniProt Q9Y5T5)
inactive: vemurafenib 0.038 | [1] 0.005 | barasertib 0.016 | [2] -0.009 | volasertib -0.011 | [3] 0.01 | [4] 0.039 | [5] -0.045 | saracatinib 0.054 | sotrastaurin 0.013 | alvocidib 0.004 | Tubastatin A -0.118 | [6] -0.011 | defactinib 0.035 | [7] 0.008 | encorafenib 0.059 | [8] 0.081 | alisertib -0.011 | [9] -0.003 | gefitinib -0.013

ZDHHC18 (UniProt Q9NUE0)
inactive: vemurafenib 0.043 | [1] 0.026 | barasertib 0.016 | [2] -0.019 | volasertib -0.052 | [3] -0.068 | [4] -0.138 | [5] 0.085 | saracatinib 0.036 | sotrastaurin 0.04 | alvocidib -0.09 | Tubastatin A -0.016 | [6] 0.222 | defactinib 0.029 | [7] -0.044 | encorafenib -0.038 | [8] 0.042 | alisertib -0.131 | [9] -0.036 | gefitinib -0.069

ZNF318 (UniProt Q5VUA4)
inactive: vemurafenib 0.089 | [1] 0.025 | barasertib 0.077 | [2] 0.025 | volasertib 0.011 | [3] -0.007 | [4] 0.086 | [5] -0.033 | saracatinib 0.079 | sotrastaurin 0.047 | alvocidib 0.033 | Tubastatin A -0.177 | [6] 0.034 | defactinib -0.055 | [7] -0.002 | encorafenib 0.03 | [8] 0.117 | alisertib 0.03 | [9] 0.142 | gefitinib 0.025

XPO6 (UniProt Q96QU8)
UniProt Q96QU8, sequence (Q96QU8 whole entry, looked up): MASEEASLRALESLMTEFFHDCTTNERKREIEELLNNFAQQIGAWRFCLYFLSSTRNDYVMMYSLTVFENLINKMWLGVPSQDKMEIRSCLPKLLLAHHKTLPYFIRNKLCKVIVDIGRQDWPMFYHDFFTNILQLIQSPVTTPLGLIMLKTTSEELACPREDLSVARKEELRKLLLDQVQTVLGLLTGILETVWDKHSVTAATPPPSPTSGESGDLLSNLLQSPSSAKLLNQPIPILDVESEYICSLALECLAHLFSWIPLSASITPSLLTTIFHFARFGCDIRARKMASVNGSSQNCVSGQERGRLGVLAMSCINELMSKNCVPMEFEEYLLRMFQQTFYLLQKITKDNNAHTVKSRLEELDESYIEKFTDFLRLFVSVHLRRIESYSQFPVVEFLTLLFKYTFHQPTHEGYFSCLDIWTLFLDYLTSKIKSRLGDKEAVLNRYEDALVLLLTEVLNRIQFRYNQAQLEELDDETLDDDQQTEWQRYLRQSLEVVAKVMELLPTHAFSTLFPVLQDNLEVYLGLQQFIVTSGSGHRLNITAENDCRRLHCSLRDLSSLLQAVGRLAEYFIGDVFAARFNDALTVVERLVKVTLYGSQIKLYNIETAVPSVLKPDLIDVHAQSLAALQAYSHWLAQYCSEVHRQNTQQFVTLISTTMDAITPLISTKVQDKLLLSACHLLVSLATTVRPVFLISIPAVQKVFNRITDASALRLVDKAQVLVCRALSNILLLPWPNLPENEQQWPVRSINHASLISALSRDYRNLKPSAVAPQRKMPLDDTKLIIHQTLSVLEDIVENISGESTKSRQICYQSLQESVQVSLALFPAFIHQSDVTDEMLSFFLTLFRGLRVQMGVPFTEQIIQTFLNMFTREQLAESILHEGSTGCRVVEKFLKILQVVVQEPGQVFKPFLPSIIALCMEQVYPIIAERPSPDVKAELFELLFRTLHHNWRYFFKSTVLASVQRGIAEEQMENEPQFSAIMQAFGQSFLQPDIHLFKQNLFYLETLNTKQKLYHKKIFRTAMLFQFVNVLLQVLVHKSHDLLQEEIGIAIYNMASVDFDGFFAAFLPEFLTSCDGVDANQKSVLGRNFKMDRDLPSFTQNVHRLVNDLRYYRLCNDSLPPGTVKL
inactive: vemurafenib 0.033 | [1] 0.013 | barasertib 0.062 | [2] -0.03 | volasertib -0.058 | [3] -0.049 | [4] 0.448 | [5] 0.071 | saracatinib -0.007 | sotrastaurin 0 | alvocidib -0.058 | Tubastatin A -0.09 | [6] -0.048 | defactinib -0.025 | [7] -0.05 | encorafenib -0.006 | [8] 0.021 | alisertib 0.036 | [9] 0.031 | gefitinib 0.067

UQCRC2 (UniProt P22695)
UniProt P22695, sequence (P22695 whole entry, looked up): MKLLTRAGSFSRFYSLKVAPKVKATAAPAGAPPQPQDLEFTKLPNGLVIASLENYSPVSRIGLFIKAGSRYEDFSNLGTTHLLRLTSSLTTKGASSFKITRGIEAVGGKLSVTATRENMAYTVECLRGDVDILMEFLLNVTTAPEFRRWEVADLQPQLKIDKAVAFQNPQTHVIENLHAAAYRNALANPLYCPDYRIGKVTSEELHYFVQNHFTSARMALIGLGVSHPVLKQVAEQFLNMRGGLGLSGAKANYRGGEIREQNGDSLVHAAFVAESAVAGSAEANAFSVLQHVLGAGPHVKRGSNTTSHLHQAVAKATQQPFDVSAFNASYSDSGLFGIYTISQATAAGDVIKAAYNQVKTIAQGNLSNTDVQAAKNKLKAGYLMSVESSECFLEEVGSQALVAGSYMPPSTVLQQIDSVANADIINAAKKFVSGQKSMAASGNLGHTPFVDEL
inactive: vemurafenib -0.016 | [1] 0.01 | barasertib -0.018 | [2] 0.026 | volasertib 0.01 | [3] -0.015 | [4] 0.034 | [5] -0.003 | saracatinib 0.002 | sotrastaurin -0.02 | alvocidib -0.005 | Tubastatin A 0.035 | [6] -0.013 | defactinib 0.014 | [7] 0.01 | encorafenib -0.001 | [8] -0.013 | alisertib 0.022 | [9] 0.024 | gefitinib -0.013

USP3 (UniProt Q9Y6I4)
inactive: vemurafenib 0.041 | [1] -0.007 | barasertib 0.008 | [2] 0.023 | volasertib -0.012 | [3] -0.011 | [4] 0.064 | [5] -0.041 | saracatinib 0.011 | sotrastaurin 0.011 | alvocidib 0.002 | Tubastatin A -0.154 | [6] -0.046 | defactinib 0.013 | [7] -0.024 | encorafenib 0.03 | [8] 0.022 | alisertib -0.008 | [9] 0.028 | gefitinib -0.005

VPS37B (UniProt Q9H9H4)
inactive: vemurafenib -0.001 | [1] 0.003 | barasertib -0.012 | [2] 0.047 | volasertib -0.011 | [3] 0.005 | [4] -0.018 | [5] 0.04 | saracatinib 0.048 | sotrastaurin 0.01 | alvocidib 0.025 | Tubastatin A -0.034 | [6] -0.047 | defactinib 0.052 | [7] 0.024 | encorafenib -0.014 | [8] -0.053 | alisertib -0.019 | [9] -0.003 | gefitinib -0.071

ZFPM1 (UniProt Q8IX07)
inactive: vemurafenib 0.088 | [1] 0.007 | barasertib 0.031 | [2] -0.017 | volasertib 0.02 | [3] -0.042 | [4] -0.001 | [5] -0.021 | saracatinib 0.014 | sotrastaurin -0.009 | alvocidib 0.014 | Tubastatin A 0.024 | [6] -0.022 | defactinib 0 | [7] 0.007 | encorafenib 0.072 | [8] -0.009 | alisertib -0.011 | [9] 0.018 | gefitinib -0.006

WDCP (UniProt Q9H6R7)
UniProt Q9H6R7, sequence (Q9H6R7 whole entry, looked up): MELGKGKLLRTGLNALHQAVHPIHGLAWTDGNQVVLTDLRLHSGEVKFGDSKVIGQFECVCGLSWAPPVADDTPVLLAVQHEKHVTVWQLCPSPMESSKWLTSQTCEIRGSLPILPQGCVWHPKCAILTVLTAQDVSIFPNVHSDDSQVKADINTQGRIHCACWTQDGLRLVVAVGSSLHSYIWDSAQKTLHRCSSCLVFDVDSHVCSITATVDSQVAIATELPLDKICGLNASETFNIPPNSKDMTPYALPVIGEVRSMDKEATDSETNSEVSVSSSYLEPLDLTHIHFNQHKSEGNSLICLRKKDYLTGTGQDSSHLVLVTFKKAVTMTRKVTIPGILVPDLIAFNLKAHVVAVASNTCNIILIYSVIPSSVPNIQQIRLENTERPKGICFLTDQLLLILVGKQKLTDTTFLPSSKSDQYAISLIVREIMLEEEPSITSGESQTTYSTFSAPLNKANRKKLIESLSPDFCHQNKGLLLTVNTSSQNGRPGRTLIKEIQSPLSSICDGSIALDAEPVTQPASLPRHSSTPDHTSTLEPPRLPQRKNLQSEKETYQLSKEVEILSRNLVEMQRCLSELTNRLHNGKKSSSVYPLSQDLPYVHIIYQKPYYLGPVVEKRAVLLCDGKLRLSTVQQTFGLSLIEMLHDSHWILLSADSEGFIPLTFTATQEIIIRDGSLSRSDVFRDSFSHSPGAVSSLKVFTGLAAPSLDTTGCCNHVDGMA
inactive: vemurafenib -0.004 | [1] 0.033 | barasertib 0.032 | [2] 0.031 | volasertib -0.019 | [3] -0.04 | [4] 0.003 | [5] 0.01 | saracatinib -0.011 | sotrastaurin 0.039 | alvocidib 0.019 | Tubastatin A -0.138 | [6] 0.025 | defactinib 0.005 | [7] 0.032 | encorafenib 0.024 | [8] -0.019 | alisertib 0.01 | [9] 0.062 | gefitinib -0.017

UTP3 (UniProt Q9NQZ2)
UniProt Q9NQZ2, sequence (Q9NQZ2 whole entry, looked up): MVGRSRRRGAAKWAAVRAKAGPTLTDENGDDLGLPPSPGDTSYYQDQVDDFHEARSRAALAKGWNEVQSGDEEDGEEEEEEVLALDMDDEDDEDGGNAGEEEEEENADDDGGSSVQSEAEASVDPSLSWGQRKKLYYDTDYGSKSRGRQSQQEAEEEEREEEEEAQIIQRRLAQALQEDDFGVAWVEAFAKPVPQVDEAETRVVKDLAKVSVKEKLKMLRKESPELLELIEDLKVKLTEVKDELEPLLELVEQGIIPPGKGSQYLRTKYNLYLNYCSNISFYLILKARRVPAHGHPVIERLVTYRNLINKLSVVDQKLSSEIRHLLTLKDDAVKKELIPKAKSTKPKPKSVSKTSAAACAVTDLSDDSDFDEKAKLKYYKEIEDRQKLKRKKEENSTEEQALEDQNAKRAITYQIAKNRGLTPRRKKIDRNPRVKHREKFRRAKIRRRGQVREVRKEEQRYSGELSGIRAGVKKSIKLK
inactive: vemurafenib 0.004 | [1] 0.012 | barasertib 0.058 | [2] -0.009 | volasertib -0.011 | [3] -0.047 | [4] 0 | [5] -0.02 | saracatinib 0.011 | sotrastaurin 0.05 | alvocidib 0.04 | Tubastatin A -0.022 | [6] -0.047 | defactinib 0.151 | [7] 0.089 | encorafenib 0.05 | [8] 0.005 | alisertib -0.042 | [9] -0.002 | gefitinib -0.017

VPS28 (UniProt Q9UK41)
UniProt Q9UK41, sequence (Q9UK41 whole entry, looked up): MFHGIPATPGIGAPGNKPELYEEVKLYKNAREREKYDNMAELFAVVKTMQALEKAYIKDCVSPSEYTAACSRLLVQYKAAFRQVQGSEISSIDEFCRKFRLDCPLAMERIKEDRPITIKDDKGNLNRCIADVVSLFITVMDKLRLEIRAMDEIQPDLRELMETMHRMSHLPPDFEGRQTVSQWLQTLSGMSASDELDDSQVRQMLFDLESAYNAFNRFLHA
inactive: vemurafenib -0.012 | [1] 0.016 | barasertib 0.178 | [2] -0.035 | volasertib -0.012 | [3] 0.067 | [4] -0.208 | [5] 0.018 | saracatinib 0.01 | sotrastaurin -0.007 | alvocidib -0.018 | Tubastatin A -0.034 | [6] 0 | defactinib -0.018 | [7] -0.078 | encorafenib 0.046 | [8] 0.012 | alisertib -0.022 | [9] 0 | gefitinib 0.034

WDR24 (UniProt Q96S15)
UniProt Q96S15, sequence (Q96S15 whole entry, looked up): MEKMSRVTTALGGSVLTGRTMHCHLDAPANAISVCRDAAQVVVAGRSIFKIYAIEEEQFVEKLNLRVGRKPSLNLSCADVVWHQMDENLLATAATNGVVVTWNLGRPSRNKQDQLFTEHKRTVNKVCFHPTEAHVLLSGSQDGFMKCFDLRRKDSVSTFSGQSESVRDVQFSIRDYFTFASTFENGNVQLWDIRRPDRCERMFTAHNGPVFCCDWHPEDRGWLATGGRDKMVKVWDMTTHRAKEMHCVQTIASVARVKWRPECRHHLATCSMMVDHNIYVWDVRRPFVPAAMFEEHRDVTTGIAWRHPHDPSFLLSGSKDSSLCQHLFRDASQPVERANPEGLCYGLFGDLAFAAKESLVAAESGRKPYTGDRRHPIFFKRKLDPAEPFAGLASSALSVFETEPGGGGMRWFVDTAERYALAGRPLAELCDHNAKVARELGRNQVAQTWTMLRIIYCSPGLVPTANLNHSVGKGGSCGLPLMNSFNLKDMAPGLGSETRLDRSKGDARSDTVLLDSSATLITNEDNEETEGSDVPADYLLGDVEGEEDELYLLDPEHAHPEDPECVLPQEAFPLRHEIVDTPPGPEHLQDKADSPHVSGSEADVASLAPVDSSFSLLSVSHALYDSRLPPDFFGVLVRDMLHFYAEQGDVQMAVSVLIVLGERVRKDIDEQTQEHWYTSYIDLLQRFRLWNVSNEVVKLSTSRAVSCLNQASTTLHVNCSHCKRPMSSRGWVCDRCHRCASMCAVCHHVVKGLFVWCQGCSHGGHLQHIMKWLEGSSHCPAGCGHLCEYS
inactive: vemurafenib 0.083 | [1] -0.036 | barasertib 0.129 | [2] -0.055 | volasertib -0.035 | [3] 0.047 | [4] -0.026 | [5] 0.043 | saracatinib 0.078 | sotrastaurin 0.082 | alvocidib -0.001 | Tubastatin A -0.096 | [6] -0.032 | defactinib 0.053 | [7] -0.054 | encorafenib 0.022 | [8] 0.125 | alisertib -0.02 | [9] 0.021 | gefitinib -0.008

ZBTB33 (UniProt Q86T24)
UniProt Q86T24, sequence (Q86T24 whole entry, looked up): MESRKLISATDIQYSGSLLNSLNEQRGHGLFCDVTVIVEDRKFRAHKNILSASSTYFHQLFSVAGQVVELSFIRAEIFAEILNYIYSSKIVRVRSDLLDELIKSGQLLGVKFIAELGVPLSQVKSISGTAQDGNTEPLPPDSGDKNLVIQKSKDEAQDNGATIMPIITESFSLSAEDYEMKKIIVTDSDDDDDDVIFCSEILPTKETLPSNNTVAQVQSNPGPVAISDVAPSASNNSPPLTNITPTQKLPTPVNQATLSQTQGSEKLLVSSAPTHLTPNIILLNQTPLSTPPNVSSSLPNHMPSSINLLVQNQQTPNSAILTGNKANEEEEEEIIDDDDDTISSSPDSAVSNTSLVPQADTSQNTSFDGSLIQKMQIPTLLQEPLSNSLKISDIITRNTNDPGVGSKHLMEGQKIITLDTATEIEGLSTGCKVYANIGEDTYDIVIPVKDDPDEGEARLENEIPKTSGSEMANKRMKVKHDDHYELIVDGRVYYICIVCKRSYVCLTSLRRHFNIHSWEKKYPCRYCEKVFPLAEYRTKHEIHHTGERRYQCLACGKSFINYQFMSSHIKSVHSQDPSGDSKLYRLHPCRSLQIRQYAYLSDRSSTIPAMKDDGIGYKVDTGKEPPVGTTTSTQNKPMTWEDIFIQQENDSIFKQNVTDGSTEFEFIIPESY
inactive: vemurafenib 0.01 | [1] -0.017 | barasertib -0.199 | [2] -0.002 | [3] 0 | [4] 0.034 | [5] -0.008 | saracatinib 0.033 | sotrastaurin 0.015 | alvocidib -0.028 | Tubastatin A -0.005 | [6] -0.178 | defactinib -0.062 | [7] 0.119 | encorafenib 0.018 | [8] -0.004 | alisertib -0.059 | [9] -0.307 | gefitinib 0.086
active: volasertib -0.673

USE1 (UniProt Q9NZ43)
UniProt Q9NZ43, sequence (Q9NZ43 whole entry, looked up): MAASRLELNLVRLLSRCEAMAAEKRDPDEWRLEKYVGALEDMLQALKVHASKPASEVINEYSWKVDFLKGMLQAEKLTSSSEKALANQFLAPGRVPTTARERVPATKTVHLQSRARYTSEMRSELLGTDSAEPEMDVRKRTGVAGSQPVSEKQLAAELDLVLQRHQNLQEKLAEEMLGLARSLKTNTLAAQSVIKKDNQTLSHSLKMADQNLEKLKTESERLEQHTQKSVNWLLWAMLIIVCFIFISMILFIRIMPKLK
inactive: vemurafenib -0.071 | [1] -0.049 | barasertib 0.021 | [2] 0.036 | volasertib 0.04 | [3] 0.093 | [4] 0.002 | [5] -0.103 | saracatinib -0.02 | sotrastaurin 0.017 | alvocidib 0.019 | Tubastatin A -0.054 | [6] -0.002 | defactinib 0.064 | [7] 0.015 | encorafenib 0.067 | [8] -0.037 | alisertib -0.059 | [9] 0.039 | gefitinib -0.026
